Results as given in PubChem BioAssay (NCI).
The panel holds about 83,000 compounds, 20% with a hit somewhere; the sample as a whole holds those more often.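 Testing used 96-well plates and a 48-hour single-concentration exposure. Example: -40 means 40% of the starting cells died.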 Values without a mark were called inactive. Activity calls are given as the source filed them. How the source made its calls: active means growth percent below 10; inactive means the rest.

Tested on: NCI-H23 lung
Assay: NCI-60 one-dose screen, 48 h (100 = growth as untreated, 0 = no growth, -100 = all killed)
Settings: 10 µM unless noted

Structure (SMILES) | growth
COc1ccc(C(=O)c2cc(OC)c(OC)c(OC)c2)cc1OC(C)=O | 31%
COc1ccc(N(CC(=O)NCCC[Te]c2ccccc2)C(=O)CNC(=O)OC(C)(C)C)cc1 | -15.5% (active)
COC(=O)[C@@H](C)C[C@H](Cc1ccccc1)NC(=O)c1csc([C@@H](C[C@H](C(C)C)N(C)C(=O)[C@@H](NC(=O)[C@H]2CCCCN2C)C(C)C)OC(C)=O)n1 | 23.7%
CC[C@H](C)[C@@H]1OC(=O)C(C)(C)[C@H](O)[C@H](Cc2ccccc2)OC(=O)[C@H](C(C)C)OC(=O)[C@@H](NC(=O)c2cccc(NC=O)c2O)[C@@H](C)OC1=O | 36.4%
NC(=O)CNc1ccc([As]=[As]c2ccc(NCC(N)=O)cc2)cc1 (stereo unspecified) | 62.2%
Fc1ccc2c(c1)c(-c1nc(-c3c[nH]c4ncccc34)cs1)cn2CCN1CCOCC1 | 60%
O=C([O][Hg][CH2]C1COCC([CH2][Hg][O]C(=O)c2ccccc2)O1)c1ccccc1 (stereo unspecified) | 90.2%
O=[N+]([O-])CC(c1ccccc1Cl)c1c(-c2ccccc2)[nH]c2ccccc12 (stereo unspecified) | 53.8%
CCn1c2ccccc2c2cc(C(=O)c3cccc4c3CCCN4)ccc21 | 100%
COc1ccc(/C(C)=C(\c2ccc(OCCN3CCOCC3)cc2)c2ccc(OC(=O)Cc3ccccc3)cc2)cc1 | 95.1%
Cc1cc(N(CCCl)CCCl)ccc1C=Nc1ccc(-c2csc(Cc3ccccc3)n2)cc1 | 59.1%
Cc1ccc2c(C(C[N+](=O)[O-])c3cccs3)c(-c3ccccc3)[nH]c2c1 (stereo unspecified) | 38.4%
O=C(CC1(O)C(=O)N(Cc2ccccc2)c2ccc(Cl)cc21)c1ccc(C(=O)NCC2CCC3(CC2)OOC2(CCCCC2)OO3)cc1 (stereo unspecified) | -67% (active)
CCOC(=O)CCC(NC(=O)C(Cc1ccc(N(CCCl)CCCl)cc1)NC=O)C(=O)OCC (stereo unspecified) | 1.98% (active)
COC(=O)[C@@H](C)C[C@H](Cc1ccccc1)NC(=O)c1csc([C@@H](C[C@H](C(C)C)N(C)C(=O)[C@@H](NC(=O)C23CC(NC(C)=O)(C2)C3)C2CC2)OC(C)=O)n1 | 60.2%
COC(=O)[C@]12CCC(C)(C)C[C@H]1[C@H]1C(=O)C[C@@H]3[C@@]4(C)C[C@@]5(CC(C)(C)[C@@H]4CC[C@@]3(C)[C@]1(C)CC2)OO[C@@](C)(C(F)(F)F)O5 | 89%
CNC(=O)Oc1ccc(N(C)C)cc1C(C)C | 103%
COc1ccc(/C=C\c2cc(OC)c(OC)c(OC)c2)cc1OCC(=O)Nc1nc2ccc(C(F)(F)F)cc2s1 | 40.1%
O=C(CC1(O)C(=O)N(Cc2ccccc2)c2ccc(F)cc21)c1ccc(C(=O)NCC2CCC3(CC2)OOC2(CCCCC2)OO3)cc1 (stereo unspecified) | -70.8% (active)
c1cnc2[nH]cc(-c3csc(-c4cn(CCCCN5CCCCC5)c5ccccc45)n3)c2c1 | 95.2%
COc1ccc(NC([Se])=NC23CC4CC(CC(C4)C2)C3)cc1 | -23% (active)
Clc1cccc(Cl)c1Cl | 102%
C[C@]12CCc3sc(-c4ccccc4O)nc3C1=CC[C@@H]1[C@@H]2CC[C@]2(C)C(=O)CC[C@@H]12 | 103%
O=C(CC1(O)C(=O)Nc2ccccc21)c1ccc(C(=O)NCC2CCC3(CC2)OOC2(CCCCC2)OO3)cc1 (stereo unspecified) | 50.4%
CCCOC(=O)N[C@H]1CCc2c(Br)c(OC)c(OC)c(OC)c2-c2ccc(SC)c(=O)cc21 | 26.9%
Cc1cc(C)c(CBr)c(C)c1 | 100%
